Rows were chosen to be rich in hits. Some 19% of all compounds tested hit in one or more screens of this group.
DT40 TDP1 CPT – qHTS for Inhibitors of human tyrosyl-DNA phosphodiesterase 1 (TDP1): qHTS in cells in presence of CPT; Potency, µM (series often up to 46.2 µM), without a hit: at the top dose activity change, negative = growth inhibition, usual class: inhibitors; chicken DT40 Tdp1-/-;hTDP1 cells + 20 nM CPT, ATP luminescence, 48 h; AID 686979, 2013; 420,000 tested, 12% active; note: potency is the fitted concentration of half-maximal effect; nearly all actives have a fitted effect of over 55% in size
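Chicken DT40 Tdp1-/- cells stably complemented with human TDP1 were seeded at 400 cells/well in medium containing 20 nM camptothecin, exposed to pin-transferred compounds, and grown at 37 °C for at least 48 hr. Viability was read as ATP luminescence.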
ELG1 DNA repair – qHTS screen for small molecules that inhibit ELG1-dependent DNA repair in human embryonic kidney (HEK293T) cells expressing luciferase-tagged ELG1. HEK293T ELG1-luciferase reporter, luminescence, 16 h; DNA damage induced by 5-fluorouridine. Potency, µM (highest dose often 46.1 µM), for the others: top-dose activity change, negative = inhibition, hits mostly inhibitors. 330,000 tested, 2.3% active. AID 504467, 2011; note: potency is the fitted concentration of half-maximal effect; nearly all actives have a fitted effect of over 55% in size
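Cells (2,000 per well) received 5-fluorouridine plus test compound or DMSO and were incubated 16 hr at 37 °C, 5% CO2. Luciferase activity was read by luminescence 30 min after ONE-Glo addition; signal suppression marked inhibition of damage-induced ELG1 function.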
TDP1 block – qHTS Assay for Inhibitors of Tyrosyl-DNA Phosphodiesterase (TDP1); Tyrosyl-DNA phosphodiesterase 1 (Homo sapiens), Q9NUW8; recombinant TDP1, AlphaScreen DNA substrate cleavage; Potency, µM (series often up to 130 µM), inactives show at the highest dose activity change, negative = inhibition, actives largely listed as inhibitors; 350,000 tested, 0.28% active; AID 485290, 2010; note: potency is the fitted concentration of half-maximal effect; nearly all actives have a fitted effect of over 40% in size
Target sequence (Q9NUW8 whole entry, looked up): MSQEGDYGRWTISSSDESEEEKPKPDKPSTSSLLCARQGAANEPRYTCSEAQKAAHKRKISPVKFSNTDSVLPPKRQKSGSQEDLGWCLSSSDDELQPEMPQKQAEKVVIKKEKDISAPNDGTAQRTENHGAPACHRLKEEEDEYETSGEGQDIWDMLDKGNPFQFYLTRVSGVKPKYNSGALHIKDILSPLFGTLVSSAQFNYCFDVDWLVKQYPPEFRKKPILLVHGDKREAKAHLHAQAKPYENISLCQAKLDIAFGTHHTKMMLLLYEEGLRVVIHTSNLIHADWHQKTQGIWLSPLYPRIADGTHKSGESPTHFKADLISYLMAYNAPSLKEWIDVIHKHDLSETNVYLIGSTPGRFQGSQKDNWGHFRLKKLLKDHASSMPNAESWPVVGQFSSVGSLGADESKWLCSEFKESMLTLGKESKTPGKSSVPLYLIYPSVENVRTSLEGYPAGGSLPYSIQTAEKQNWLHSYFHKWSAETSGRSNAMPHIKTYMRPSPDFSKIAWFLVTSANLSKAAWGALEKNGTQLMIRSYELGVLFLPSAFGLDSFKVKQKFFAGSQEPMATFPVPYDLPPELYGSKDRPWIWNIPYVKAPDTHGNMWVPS
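Enzyme-compound mixtures sat 15 min at room temperature, followed by a 5 min reaction with 15 nM final substrate and 10 min with AlphaScreen beads. Recombinant human Tdp1 was used at 1 nM final.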
IL-1B inflam inh – qHTS for Inhibitors of Inflammasome Signaling: IL-1-beta AlphaLISA Primary Screen | 360,000 tested, 4.7% active | activity change, % at 57.5 µM | THP-1 LPS/ATP IL-1B secretion, AlphaLISA, 16 h; hits give low values; in the data active = activity change below about -50%; inconclusive = mostly about -30% to -49%
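Secreted IL-1B measured by AlphaLISA bead assay after 16 h compound exposure of THP-1 cells; compounds (final up to 57.5 uM) added 1 h before LPS (250 ng/mL) and ATP (1.25 mM) stimulation; lower signal means less secretion.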
TDP1 cell noCPT – qHTS for Inhibitors of human tyrosyl-DNA phosphodiesterase 1 (TDP1): qHTS in cells in absence of CPT. AID 686978, 2013. DT40 Tdp1-/- hTDP1 cells, no CPT, ATP luminescence, 48 h. Potency, µM (titrated, usually from 46.2 µM), for the others: at the highest dose activity change, negative = growth inhibition, usual class: inhibitors. 420,000 tested, 15% active; note: potency is the fitted concentration of half-maximal effect; nearly all actives have a fitted effect of over 55% in size
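Luminescent ATP content (CellTiter-Glo) served as the growth readout. Knockout chicken DT40 cells expressing human TDP1 were exposed to compounds without camptothecin for a minimum 48 hr at 37 °C.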
Giardia killer – Small Molecules that selectively kill Giardia lamblia: qHTS; Giardia lamblia trophozoite viability; activity change, % at 7.66 µM, hits read low; AID 540267, 2011; 340,000 tested, 0.15% active; in the data active = activity change below about -80%; inconclusive = between about -30% and that limit;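 note: parasites exposed to compound for two days anaerobically before the ATP read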
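ATP-content bioluminescence gauges trophozoite survival. Cells (100/well) receive compound and incubate anaerobically for 48 hrs at 37 deg C; detection reagent follows for 15-30 min at room temperature.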
* = called active by the depositor; ? = inconclusive; . = no result shown; [ ] = remark or other dose. Unless noted, calls come from the whole dose curve; as a rule, active = well fitted curve in the direction sought with a large enough effect; inconclusive = small, poorly fitted or top-dose-only effect, or another doubt; inactive = no such curve, though single readings can be large; an effect the other way counts as inactive or inconclusive. % is set by controls: 0 for no effect and ±100 for the full control effect.

SMILES	DT40 TDP1 CPT	ELG1 DNA repair	TDP1 block	IL-1B inflam inh	TDP1 cell noCPT	Giardia killer
CCCCN(CCCNC(=O)c1cc(Nc2ccc(OC)c(OC)c2)nc2ccccc12)Cc1ccccc1	16µM*	.	2%	.	21µM*	.
O=C(NC1CC1)c1ccc2c(Cl)c3c(nc2c1)CCCC3	?	-14%	0%	-29	?	-8
OCCC1CN(Cc2ccc(Oc3ncccn3)cc2)CCN1Cc1ccc(F)c(F)c1 (stereo not given)	-6%	0%	1%	6	-24%	-14
CN(C)c1ncc2nc(-c3ccccc3)c(=O)n(CCc3ccccc3)c2n1	-6%	.	.	.	2%	.
O=C1NN=C(c2ccc(Br)cc2)CC1c1ccc(Cl)cc1 (stereo not given)	?	-4%	6%	-85*	?	-19
CC1CCN(CC(O)COc2ccc(F)cc2)CC1 (stereo not given)	2%	6%	-1%	-6	-17%	-4
COc1ccccc1NC(=O)CSC1=Nc2ccccc2C2=NC(Cc3ccccc3)C(=O)N12 (stereo not given)	23µM*	.	4%	.	?	.
CC(C)Cn1c(/C=C/c2ccco2)nc2ccccc21	?	13%	8%	-17	?	29
COc1ccc(-c2cc(C(F)(F)F)nc(SCC(=O)NCCc3ccc(OC)c(OC)c3)n2)cc1	21µM*	.	-4%	.	21µM*	.
COc1ccc(-c2cc(C(=O)N(C)Cc3ccc(F)cc3)c3ccccc3n2)cc1OC	23µM*	.	.	-8	?	-10
O=C(NCc1ccncc1)[C@@H]1CCCN1C(=O)[C@@H]1CCCN1C(=O)c1ccccc1	-18%	.	.	18	-9%	.
c1ccc(CN2CCC(Nc3nc(-c4cccnc4)nc4ccccc34)CC2)cc1	18µM*	3%	4%	-91*	13µM*	9
CCOC(=O)CNC(=O)CNC(=O)c1ccc(OCC(C)C)cc1	?	-1%	8%	24	21µM*	-18
O=C1Nc2ccc(S(=O)(=O)Nc3ccccc3O)c3cccc1c23	0%	.	-6%	.	-22%	.
COc1ccc(C(CC(=O)N2CCCCC2)c2c(OC)cc(OC)c3ccc(=O)oc23)cc1 (stereo not given)	21µM*	18%	4%	-18	?	1
COc1ccc(OC)c(S(=O)(=O)NCc2csc(-c3ccccc3)n2)c1	?	-2%	3%	9	?	-21
CC1=C(C(=O)N(C(C)C)C(C)C)CC(CC(=O)NCCCN(C)C)C(=O)N1CCCN1CCCC1=O (stereo not given)	-5%	.	.	20	3%	.
COC(=O)C1=C(C(=O)OC)[C@@H]2N(C)c3ccc(OC)cc3[C@@]23C[C@@H](C(=O)OC)N(C(=O)c2cc(C)oc2C)C3=N1	23µM*	.	8%[12.3 µM]	19	?	9
O=C(Nc1ccc(Cl)cc1C(=O)N1CCCC1)c1cccc([N+](=O)[O-])c1	-16%	3%	5%	23	-15%	-5
Cc1ncc2c(c1CNC(=O)c1ccsc1)CCN(C(=O)c1c(F)cccc1Cl)C2	3%[9.04 µM]	.	.	.	-19%	.
COc1ccc(N2C(N)=NC(N)=NC2(C)C)cc1	?	28%	6%	0	0.33µM*	1
O=C(N/N=C/c1cn(-c2ccccc2)nc1-c1cccs1)c1ccccc1F	16µM*	?	3%	-12	-120%	8
CCOC(=O)Nc1csnn1	1%	?	.	20	-3%	-10
COc1ccc(COC(=O)c2ccc(Cl)c(S(=O)(=O)N3CC(C)OC(C)C3)c2)cc1 (stereo not given)	?	?	.	2	?	6
CC1CCCN(C(=O)c2nn(C)c3c2CSc2ccccc2-3)C1 (stereo not given)	-17%	?	.	-8	-1%	15
SMILES	DT40 TDP1 CPT	ELG1 DNA repair	TDP1 block	IL-1B inflam inh	TDP1 cell noCPT	Giardia killer
COc1cccc(-c2cn3nc4c(nc3n2)CCCC4)c1	-35%	?	2%	-13	16µM*	?
Cc1ccc(C(=O)N(Cc2nc3ccccc3c(=O)[nH]2)C2CCCC2)cc1	13µM*	-2%	-5%	-22	?	-3
Cc1cccc(Nc2nc(N)nc(CCl)n2)c1C	10µM*	9.2µM*	8%	.	16µM*	3
CN1CCN(C(=O)/C(=C/c2ccccc2F)NC(=O)c2ccccc2)CC1	0%	0%	3%[0.0935 µM]	-3	-16%	-29
CCOC(=O)CC(=O)CSc1nc(-c2cccnc2)ccc1C#N	?	?	0%	-6	3.5µM*	-11
CC(=O)c1c(C)[nH]c(C(=O)COC(=O)c2ccc(C)s2)c1C	12%	?	0%	20	?	5
COC(CN(C(=O)CCl)C(C(=O)NC1CCCC(C)C1C)c1ccc(C)cc1)OC (stereo not given)	5.2µM*	-9%	-3%	-100*	21µM*	15
CCOc1cc(-c2nnc(SCC(=O)NCc3ccccc3)nc2-c2ccc(OC)c(OCC)c2)ccc1OC	5.8µM*	.	-1%	.	3.3µM*	.
Cc1ccc2cccc(NC(=O)c3ccc(-c4cc(Cl)ccc4Cl)o3)c2n1	.	.	6%	.	.	.
CCCCCNC(=O)C(c1cc2ccccc2o1)n1c(=O)c(-c2ccccc2)nc2ccccc21 (stereo not given)	?	.	.	-8	?	.
Cc1ccc(OCC(=O)Nc2ccc3c(c2)OCO3)cc1C	-6%	22%	0%	-8	26µM*	-17
CN(C(=O)/C=C/c1ccccc1)C1CCCCC1	-2%	.	.	-51*	-22%	-1
Cc1cc(C(=O)COC(=O)c2ccccc2O)c(C)n1Cc1cccs1	?	?	7%	?	15µM*	?
Cc1cc(C)c(NC(=O)Cn2c(=O)c3cccn3c3ccccc32)c(C)c1	?	4%	-7%	10	-26%	4
CCc1nc2c(OCCC3CCCCC3)cccn2c1N(C)C(=O)c1ccc(C)cc1	15µM*	.	.	-99*	15µM*	.

Screening data as filed in PubChem.
